Experimental data: the supplement of paper PMC10849652
Of roughly 7,900 targets only a part is listed; those with a hit were picked by preference. About 0.6% of all pairs of compound and target were hits.

Key:
Assay in all cases: log2 fold change, soluble protein after heating vs DMSO (PISA); higher = thermal stabilisation; K562 cells, 10 uM, 30 min; active = over 0.2 and 3.5 SD of the protein, either way, in both replicates (recomputed)
[1] = compound: CC1=C(C=C(C=C1)NC(=O)C2=CC(=CC=C2)C(C)(C)C#N)NC3=CC4=C(C=C3)N=CN(C4=O)C
Procedure, shortened: (§1)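 K562 cells at 2×10^6 cells/mL were given 10 μM compound for 30 min. Aliquots then went through 3 min of heating across 48°C-58°C, were pooled, and were extracted in PBS with 0.5% NP-40 at 4°C, and the supernatant after 21,000xg for 90 min was quantified by TMTpro 16plex LC-MS/MS with channel sums equalised. Thermal stability relative to control samples, from duplicates, is given as log2 fold change.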

[2] = compound: CC1=CC=C(C=C1)SC2=C3C=C(SC3=CN=C2)C(=O)N
Procedure, shortened: as §1

vemurafenib = compound: CCCS(=O)(=O)Nc1ccc(F)c(C(=O)c2c[nH]c3ncc(-c4ccc(Cl)cc4)cc23)c1F [vemurafenib]
Procedure, shortened: as §1

[3] = compound: CCCS(=O)(=O)Nc1ccc(F)c(C(=O)c2c[nH]c3ncc(Cl)cc23)c1F
Procedure, shortened: as §1

givinostat = compound: CCN(CC)Cc1ccc2cc(COC(=O)Nc3ccc(C(=O)NO)cc3)ccc2c1 [givinostat]
Procedure, shortened: as §1

barasertib = compound: CCN(CCCOc1ccc2c(Nc3cc(CC(=O)Nc4cccc(F)c4)[nH]n3)ncnc2c1)CCOP(=O)(O)O [barasertib]
Procedure, shortened: as §1

[4] = compound: CC1=NC(=CC=C1)C2=C(N=C(N2)C(C)(C)C)C3=CC4=NC=CN=C4C=C3
Procedure, shortened: as §1

Nexturastat A = compound: CCCCN(Cc1ccc(C(=O)NO)cc1)C(=O)Nc1ccccc1 [Nexturastat A]
Procedure, shortened: as §1

[5] = compound: CCCc1cc(C)[nH]c(=O)c1CNC(=O)c1cc(-c2ccnc(N3CCN(C)CC3)c2)cc2c1cnn2C(C)C
Procedure, shortened: as §1

[6] = compound: CC1=C(C=C(C=C1)NC(=O)C2=CC(=CC=C2)N(C)C)NC(=O)C3=CC=C(C=C3)O
Procedure, shortened: as §1

Measured: log2 fold change

AUNIP isoform 2 (UniProt Q9H7T9)
inactive: [1] 0.113 | [2] 0.101 | vemurafenib 0.081 | [3] 0.073 | givinostat 0.083

ATP6V0A1 (UniProt Q93050)
inactive: barasertib -0.095

BRAF (UniProt P15056)
inactive: [1] 0.15 | [2] 0.02 | [4] -0.01 | Nexturastat A -0.053 | vemurafenib 0.148 | [3] 0.144 | [5] -0.049 | givinostat -0.031 | barasertib 0.022

AUH (UniProt Q13825)
Sequence of UniProt Q13825 (Q13825 whole entry, looked up): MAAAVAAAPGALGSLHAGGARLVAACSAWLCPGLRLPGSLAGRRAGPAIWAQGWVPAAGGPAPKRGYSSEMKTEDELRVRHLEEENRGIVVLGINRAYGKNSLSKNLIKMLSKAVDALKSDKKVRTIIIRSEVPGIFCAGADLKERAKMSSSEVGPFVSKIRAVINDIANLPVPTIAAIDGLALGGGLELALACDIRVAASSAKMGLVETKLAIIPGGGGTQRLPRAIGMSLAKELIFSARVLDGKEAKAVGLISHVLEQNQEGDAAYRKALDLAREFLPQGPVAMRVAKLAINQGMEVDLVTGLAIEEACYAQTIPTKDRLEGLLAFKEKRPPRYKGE
inactive: [6] -0.007 | [2] -0.107 | [4] 0.082 | vemurafenib 0.091 | [3] 0.008 | [5] -0.185 | givinostat 0.279 | barasertib 0.096

AP2M1 (UniProt C9JTK4)
inactive: [1] -0.04 | [4] -0.033 | Nexturastat A 0.009 | vemurafenib -0.262 | [5] -0.172 | barasertib -0.079

ATRN (UniProt O75882)
Sequence of UniProt O75882 (O75882 whole entry, looked up): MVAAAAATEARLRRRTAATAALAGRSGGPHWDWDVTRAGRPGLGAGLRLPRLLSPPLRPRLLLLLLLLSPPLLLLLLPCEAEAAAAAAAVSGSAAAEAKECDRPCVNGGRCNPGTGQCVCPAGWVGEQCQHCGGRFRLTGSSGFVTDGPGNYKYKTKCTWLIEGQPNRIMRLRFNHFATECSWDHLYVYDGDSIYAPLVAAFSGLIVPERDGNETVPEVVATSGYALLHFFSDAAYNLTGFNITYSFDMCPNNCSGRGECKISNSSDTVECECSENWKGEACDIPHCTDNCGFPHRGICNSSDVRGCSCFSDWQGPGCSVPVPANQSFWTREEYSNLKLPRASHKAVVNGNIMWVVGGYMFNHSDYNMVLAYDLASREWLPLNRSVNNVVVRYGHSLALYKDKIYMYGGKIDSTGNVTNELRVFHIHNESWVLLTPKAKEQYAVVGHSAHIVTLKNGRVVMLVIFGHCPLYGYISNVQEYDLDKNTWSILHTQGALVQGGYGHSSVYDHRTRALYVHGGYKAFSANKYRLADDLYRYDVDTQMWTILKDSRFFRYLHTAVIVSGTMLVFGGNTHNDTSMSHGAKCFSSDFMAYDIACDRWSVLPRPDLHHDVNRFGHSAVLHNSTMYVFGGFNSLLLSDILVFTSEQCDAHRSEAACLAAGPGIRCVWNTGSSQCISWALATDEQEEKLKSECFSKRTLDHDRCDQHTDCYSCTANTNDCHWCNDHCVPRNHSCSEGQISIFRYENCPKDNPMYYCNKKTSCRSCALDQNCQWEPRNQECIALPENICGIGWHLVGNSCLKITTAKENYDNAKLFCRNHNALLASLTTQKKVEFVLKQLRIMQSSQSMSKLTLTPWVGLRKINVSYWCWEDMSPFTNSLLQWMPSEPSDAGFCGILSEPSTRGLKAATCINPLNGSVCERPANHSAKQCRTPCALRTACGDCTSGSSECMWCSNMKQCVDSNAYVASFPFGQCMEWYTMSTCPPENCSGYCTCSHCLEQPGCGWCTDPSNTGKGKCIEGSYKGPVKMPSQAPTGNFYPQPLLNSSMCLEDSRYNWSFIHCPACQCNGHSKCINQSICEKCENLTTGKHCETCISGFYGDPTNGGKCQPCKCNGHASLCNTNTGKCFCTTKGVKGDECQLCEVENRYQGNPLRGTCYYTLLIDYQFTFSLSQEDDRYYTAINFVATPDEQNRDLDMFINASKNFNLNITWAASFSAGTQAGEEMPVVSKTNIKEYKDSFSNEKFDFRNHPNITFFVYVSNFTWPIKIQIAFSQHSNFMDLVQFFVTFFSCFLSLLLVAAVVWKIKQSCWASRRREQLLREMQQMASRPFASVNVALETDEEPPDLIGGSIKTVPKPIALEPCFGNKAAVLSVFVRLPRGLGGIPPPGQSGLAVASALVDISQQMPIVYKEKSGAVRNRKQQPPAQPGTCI
inactive: [1] 0.037 | [2] -0.034 | [4] -0.061 | Nexturastat A -0.135 | vemurafenib -0.026 | [3] 0.054 | [5] -0.003 | givinostat 0.026 | barasertib -0.09

BRMS1 (UniProt Q9HCU9)
active: Nexturastat A 0.512
inactive: [5] 0.137

ARL4A (UniProt P40617)
inactive: [5] 0.078 | barasertib 0.057

ACSL6 isoform 1 (UniProt Q9UKU0)
inactive: [1] 0.075 | [6] -0.014 | Nexturastat A 0.082 | vemurafenib 0.17 | [5] 0.035 | givinostat 0.04 | barasertib 0.133

ATXN7L3 isoform 2 (UniProt Q14CW9)
Sequence of UniProt Q14CW9 (Q14CW9 whole entry, looked up): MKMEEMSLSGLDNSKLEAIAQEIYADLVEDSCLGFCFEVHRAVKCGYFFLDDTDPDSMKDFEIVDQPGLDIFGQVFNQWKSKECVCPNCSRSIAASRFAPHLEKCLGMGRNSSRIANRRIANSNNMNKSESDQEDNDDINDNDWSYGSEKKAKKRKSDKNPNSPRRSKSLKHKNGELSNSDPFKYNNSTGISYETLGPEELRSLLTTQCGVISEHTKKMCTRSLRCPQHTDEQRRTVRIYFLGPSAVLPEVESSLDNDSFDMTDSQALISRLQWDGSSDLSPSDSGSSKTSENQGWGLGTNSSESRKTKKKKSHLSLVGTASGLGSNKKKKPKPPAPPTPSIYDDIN
inactive: [1] 0.013 | [6] -0.017 | [4] -0.09 | [5] 0.137 | givinostat -0.046 | barasertib -0.042

AARSD1 (UniProt Q9BTE6)
inactive: [2] 0.044 | [4] 0.278 | [3] 0.206 | [5] 0.027 | givinostat -0.285 | barasertib 0.119

ADD2 isoform 9 (UniProt P35612)
Sequence of UniProt P35612 (P35612 whole entry, looked up): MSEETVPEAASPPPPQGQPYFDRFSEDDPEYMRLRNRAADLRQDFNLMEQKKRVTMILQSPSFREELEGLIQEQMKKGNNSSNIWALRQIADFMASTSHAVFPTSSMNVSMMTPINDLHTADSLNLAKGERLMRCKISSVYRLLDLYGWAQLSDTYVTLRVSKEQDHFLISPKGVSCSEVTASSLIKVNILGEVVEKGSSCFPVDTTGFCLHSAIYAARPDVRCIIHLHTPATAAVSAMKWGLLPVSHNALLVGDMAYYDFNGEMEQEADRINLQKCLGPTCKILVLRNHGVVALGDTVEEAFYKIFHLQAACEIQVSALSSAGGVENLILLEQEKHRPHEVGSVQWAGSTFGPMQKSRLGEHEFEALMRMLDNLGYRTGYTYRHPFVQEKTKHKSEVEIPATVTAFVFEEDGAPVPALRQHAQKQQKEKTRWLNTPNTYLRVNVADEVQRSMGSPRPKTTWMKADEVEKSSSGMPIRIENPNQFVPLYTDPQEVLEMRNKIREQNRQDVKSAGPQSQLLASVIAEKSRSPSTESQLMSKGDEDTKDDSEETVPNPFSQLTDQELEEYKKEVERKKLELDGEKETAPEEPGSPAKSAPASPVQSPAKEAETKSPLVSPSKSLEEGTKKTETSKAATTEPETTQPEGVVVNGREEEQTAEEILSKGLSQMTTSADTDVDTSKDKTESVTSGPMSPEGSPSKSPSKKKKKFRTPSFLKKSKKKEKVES
inactive: [1] 0.191 | [6] 0.065 | [2] -0.067 | [3] -0.114 | [5] 0.079 | barasertib 0.047

ADD1 isoform 4 (UniProt P35611)
inactive: [4] 0.098 | Nexturastat A 0.024 | barasertib 0.03

BRD2 isoform 2 (UniProt P25440)
inactive: [1] 0.348 | [2] 0.039 | [4] 0.076 | vemurafenib -0.033 | [3] 0.014 | givinostat -0.596 | barasertib -0.053

ADAMTS5 (UniProt Q9UNA0)
inactive: [1] -0.171 | [6] -0.022 | [4] -0.164 | vemurafenib -0.095 | [5] -0.572 | givinostat 0.222 | barasertib 0.02

AKNA (UniProt Q7Z591)
inactive: [1] 0.079 | [2] -0.047 | [3] -0.02 | givinostat 0.177

ACTR3B (UniProt Q9P1U1)
inactive: [6] -0.046 | [2] -0.05 | [4] 0.198 | vemurafenib 0.019 | [3] 0.014 | givinostat 0.147

ARFIP1 isoform 2 (UniProt P53367)
inactive: [1] -0.106 | [2] 0.051 | [4] 0.031 | Nexturastat A -0.025 | [3] 0.097 | [5] 0.121 | givinostat 0.061 | barasertib 0.019

ACOX3 (UniProt O15254)
Sequence of UniProt O15254 (O15254 whole entry, looked up): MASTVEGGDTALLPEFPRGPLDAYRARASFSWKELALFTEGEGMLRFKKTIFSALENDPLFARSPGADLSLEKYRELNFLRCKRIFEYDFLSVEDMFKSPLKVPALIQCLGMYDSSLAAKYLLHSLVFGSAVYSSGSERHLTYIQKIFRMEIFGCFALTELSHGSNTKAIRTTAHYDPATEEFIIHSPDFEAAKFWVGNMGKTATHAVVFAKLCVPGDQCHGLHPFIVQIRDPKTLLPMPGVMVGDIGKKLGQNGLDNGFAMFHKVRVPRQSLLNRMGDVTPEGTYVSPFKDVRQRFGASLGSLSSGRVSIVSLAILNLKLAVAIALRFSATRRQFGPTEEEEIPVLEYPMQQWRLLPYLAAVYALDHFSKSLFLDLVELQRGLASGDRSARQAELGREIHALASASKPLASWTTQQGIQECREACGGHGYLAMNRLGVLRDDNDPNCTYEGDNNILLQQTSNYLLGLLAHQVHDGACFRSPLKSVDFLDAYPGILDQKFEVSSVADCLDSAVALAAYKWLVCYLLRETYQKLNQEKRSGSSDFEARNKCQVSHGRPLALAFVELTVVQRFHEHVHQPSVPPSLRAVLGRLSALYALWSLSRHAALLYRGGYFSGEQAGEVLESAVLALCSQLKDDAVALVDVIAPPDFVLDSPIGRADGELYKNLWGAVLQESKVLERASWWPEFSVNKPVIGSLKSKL
inactive: [1] 0.111 | [2] -0.192 | [4] -0.011 | Nexturastat A 0.039 | vemurafenib 0.057 | [3] -0.009 | [5] 0.184 | givinostat -0.01 | barasertib -0.035

BAP18 isoform 3 (UniProt Q8IXM2)
inactive: [5] 0.005 | givinostat 0.025

ANGEL1 (UniProt Q9UNK9)
inactive: [6] -0.121 | vemurafenib -0.079 | barasertib 0.033
active: [4] 0.591

BRAF, A0A2R8Y8E0
inactive: [4] -0.021 | [5] -0.078 | givinostat -0.006
active: [6] -1.03

ARMC8 isoform 6 (UniProt Q8IUR7)
inactive: vemurafenib 0.031 | givinostat 0.075 | barasertib -0.021

ATF1 (UniProt P18846)
inactive: [1] -0.066 | [2] -0.113 | Nexturastat A -0.026 | vemurafenib 0.035 | [3] -0.016 | [5] 0.002 | givinostat 0.003 | barasertib 0.079

AP4S1 (UniProt Q9Y587)
inactive: [1] 0.033 | [2] -0.017 | [4] -0.007 | Nexturastat A -0.097 | vemurafenib 0.107 | [3] 0.02 | [5] 0.102 | givinostat 0 | barasertib -0.008

AFDN isoform 1 (UniProt P55196)
inactive: [1] 0.035 | [6] 0.083 | [4] 0.03 | Nexturastat A -0.164 | vemurafenib 0.342 | [5] 0.062 | givinostat 0.259 | barasertib -0.045

ACP1 (UniProt P24666)
inactive: [1] 0.007 | [2] 0.01 | [4] -0.123 | Nexturastat A 0.001 | vemurafenib 0.071 | [3] -0.047 | [5] 0.039 | givinostat 0.076 | barasertib 0.12

APH1A (UniProt Q96BI3)
Sequence of UniProt Q96BI3 (Q96BI3 whole entry, looked up): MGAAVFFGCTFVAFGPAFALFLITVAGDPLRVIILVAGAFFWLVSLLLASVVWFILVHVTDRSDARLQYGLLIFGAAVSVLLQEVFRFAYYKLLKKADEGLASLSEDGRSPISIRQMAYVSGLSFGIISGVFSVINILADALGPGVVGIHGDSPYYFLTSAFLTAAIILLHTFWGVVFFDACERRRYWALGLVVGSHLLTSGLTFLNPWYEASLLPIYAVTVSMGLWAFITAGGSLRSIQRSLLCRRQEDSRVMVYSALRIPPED
inactive: [1] -0.136 | [2] 0.091 | [4] 0.042 | vemurafenib 0.237 | [3] 0.121 | [5] -0.085 | givinostat 0.021 | barasertib 0.002

ALG14 (UniProt Q96F25)
Sequence of UniProt Q96F25 (Q96F25 whole entry, looked up): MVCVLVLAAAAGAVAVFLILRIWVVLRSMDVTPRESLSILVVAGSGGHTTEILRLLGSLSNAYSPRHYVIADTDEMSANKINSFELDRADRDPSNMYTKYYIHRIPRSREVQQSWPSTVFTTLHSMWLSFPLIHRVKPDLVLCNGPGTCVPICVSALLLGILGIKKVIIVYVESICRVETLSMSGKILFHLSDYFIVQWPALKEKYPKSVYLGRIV
inactive: [6] -0.13 | [2] 0.045 | [4] 0.068 | Nexturastat A -0.479 | vemurafenib -0.053 | [3] 0.052 | [5] -0.131 | givinostat 0.03 | barasertib 0.03

ABCA4 (UniProt P78363)
active: Nexturastat A 0.576
inactive: [1] -0.145 | [6] -0.068 | [4] -0.168 | [5] 0.033 | givinostat 0.23 | barasertib 0.015

AZI2 (UniProt Q9H6S1)
inactive: [1] -0.091 | [6] 0.045 | vemurafenib 0.047 | givinostat 0.028 | barasertib -0.023

ARHGAP25 isoform 4 (UniProt P42331)
Sequence of UniProt P42331 (P42331 whole entry, looked up): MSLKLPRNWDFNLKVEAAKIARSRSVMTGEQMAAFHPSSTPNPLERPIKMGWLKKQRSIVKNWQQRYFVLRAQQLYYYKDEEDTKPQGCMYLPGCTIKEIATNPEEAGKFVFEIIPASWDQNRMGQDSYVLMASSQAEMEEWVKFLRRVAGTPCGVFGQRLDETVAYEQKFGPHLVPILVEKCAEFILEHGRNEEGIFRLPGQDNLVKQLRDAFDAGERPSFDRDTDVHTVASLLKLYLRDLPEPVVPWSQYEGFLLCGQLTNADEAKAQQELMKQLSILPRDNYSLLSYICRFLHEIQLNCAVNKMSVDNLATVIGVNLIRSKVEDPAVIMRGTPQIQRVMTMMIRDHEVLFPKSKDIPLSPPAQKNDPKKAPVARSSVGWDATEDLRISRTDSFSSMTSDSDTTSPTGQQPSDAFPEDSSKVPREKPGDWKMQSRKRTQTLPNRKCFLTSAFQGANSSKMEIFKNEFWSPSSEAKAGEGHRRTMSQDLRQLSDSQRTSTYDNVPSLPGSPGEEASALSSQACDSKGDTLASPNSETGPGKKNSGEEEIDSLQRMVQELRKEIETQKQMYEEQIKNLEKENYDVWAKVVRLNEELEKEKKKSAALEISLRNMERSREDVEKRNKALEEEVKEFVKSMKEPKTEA
inactive: Nexturastat A 0.078 | vemurafenib 0.086 | [5] -0.052 | givinostat 0.307 | barasertib -0.018

ABHD11 (UniProt Q8NFV4)
Sequence of UniProt Q8NFV4 (Q8NFV4 whole entry, looked up): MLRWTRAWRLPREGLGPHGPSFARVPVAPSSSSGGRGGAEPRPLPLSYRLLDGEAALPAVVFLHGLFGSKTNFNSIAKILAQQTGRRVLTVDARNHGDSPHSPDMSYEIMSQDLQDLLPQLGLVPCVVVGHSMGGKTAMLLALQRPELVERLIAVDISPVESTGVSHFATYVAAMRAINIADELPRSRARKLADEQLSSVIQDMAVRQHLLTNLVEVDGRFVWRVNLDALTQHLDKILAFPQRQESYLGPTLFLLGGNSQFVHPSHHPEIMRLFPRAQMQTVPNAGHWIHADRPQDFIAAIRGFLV
inactive: [6] -0.065 | [2] -0.004 | [4] 0.003 | Nexturastat A -0.028 | vemurafenib 0.139 | [3] -0.011 | [5] 0.023 | givinostat 0.02 | barasertib 0.057
